Bioassay records from PubChem BioAssay.
In the library only some 4.7% were active in any assay of this set; here they are far more common.
PABP polyA inh = PABP poly(A) RNA binding inhibitors, primary screen, biochemical, fluorescence polarization, uHTS; Polyadenylate-binding protein 1 (Homo sapiens), P11940; inhibition, % at 35 µM; actives 1% (n = 290,000);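 note: calls also rest on retests at 20 µM and on dose response follow-up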
Target sequence (P11940 whole entry, looked up): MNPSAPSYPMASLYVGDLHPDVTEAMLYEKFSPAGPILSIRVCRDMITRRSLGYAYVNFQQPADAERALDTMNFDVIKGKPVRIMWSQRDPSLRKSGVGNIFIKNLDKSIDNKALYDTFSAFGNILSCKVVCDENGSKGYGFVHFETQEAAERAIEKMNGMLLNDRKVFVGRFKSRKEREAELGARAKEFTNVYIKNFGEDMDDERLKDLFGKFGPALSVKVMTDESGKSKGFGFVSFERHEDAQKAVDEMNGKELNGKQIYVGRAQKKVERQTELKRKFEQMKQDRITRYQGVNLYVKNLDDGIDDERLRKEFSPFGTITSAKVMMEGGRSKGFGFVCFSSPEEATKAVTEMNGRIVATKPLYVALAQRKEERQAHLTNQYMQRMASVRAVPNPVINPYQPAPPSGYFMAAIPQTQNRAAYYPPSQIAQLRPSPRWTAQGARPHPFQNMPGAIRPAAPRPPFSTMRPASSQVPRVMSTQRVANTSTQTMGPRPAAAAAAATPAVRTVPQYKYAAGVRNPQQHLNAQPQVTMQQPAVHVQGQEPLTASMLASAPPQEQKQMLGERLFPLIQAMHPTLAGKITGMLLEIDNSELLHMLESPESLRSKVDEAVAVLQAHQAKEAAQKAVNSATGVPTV
PABP1 MLLE inh = inhibitors of PABP1 MLLE–PAM2 peptide binding, primary screen, biochemical, fluorescence polarization, FITC-PAM2, GST-MLLE | Polyadenylate-binding protein 1 (Homo sapiens), P11940 | inhibition, % at 20 µM | actives 0.36% (n = 360,000) | AID 588489, 2011; in the data active = inhibition above about 35%, passing the limit was not always enough;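 note: plate controls were DMSO wells with GST-MLLE for no effect and wells lacking GST-MLLE protein for full effect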
Efflux pump mplx = inhibitors of Candida efflux pumps in yeast, primary screen, S. cerevisiae, Nile Red, multiplex; S. cerevisiae Candida pump triplex; inhibition, % at 10 µM; actives 0.44% (n = 330,000); AID 485275, 2010;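 active = plate passing quality check with inhibition over a set limit, or well fluorescence over plate mean plus 4 SD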;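 note: Nile Red retained in pooled yeast measured as flow cytometry median fluorescence; 0% = buffer negative control and 100% = Enniatin B positive control; higher means more Nile Red kept so more efflux inhibition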
ALR H2O2 inh = inhibitors of human ALR sulfhydryl oxidase, primary screen, biochemical, H2O2 detection, HRP-luminol luminescence, single point; FAD-linked sulfhydryl oxidase ALR (Homo sapiens), P55789; inhibition, % (no concentration beside the values); AID 485317, 2010; actives 3.8% (n = 290,000); purified ALR, DTT oxidation;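 active = mean replicate inhibition above about 79%, with every replicate also reaching it, limit read from the data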
eIF4H inh = human eIF4H binding inhibitors, primary screen, translation initiation inhibitor project, biochemical, uHTS, fluorescence polarization | Eukaryotic translation initiation factor 4H (Homo sapiens), Q15056 | actives 0.94% (n = 290,000) | inhibition, % at 35 µM | eIF4H fluorescence polarization binding assay | AID 2012, 2009;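 note: calls also rest on retests at 20 µM and on dose response follow-up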
SUMO HTRF inh = inhibitors of in vitro SUMOylation cascade, primary screen, biochemical, HTRF, uHTS | actives 0.36% (n = 290,000) | AID 2006, 2009 | inhibition, % at 35 µM | SUMO-conjugating enzyme UBC9 (Homo sapiens), P63279 | HTRF SUMOylation assay, SAE1/SAE2 + UBC9; in the data active = inhibition above about 50%, passing the limit was not always enough
Starred values were filed as active, the others as inactive. Unless noted, the rule behind the calls is not given here.

COCCN=c1scc(-c2ccccc2)n1/N=C/c1c[nH]c2ccccc12 was read as PABP polyA inh -1, PABP1 MLLE inh -16, Efflux pump mplx 0, ALR H2O2 inh 25, eIF4H inh -3 and SUMO HTRF inh -28.
Cc1cc(C)cc(NC(=O)CSc2nc(=O)n(CCN3CCOCC3)c3c2CCCC3)c1 was read as PABP1 MLLE inh -7, Efflux pump mplx 0 and ALR H2O2 inh -18.
For COc1cc(/C=N/NS(=O)(=O)c2ccc(Br)cc2)ccc1O the results were PABP polyA inh 5, PABP1 MLLE inh -59, Efflux pump mplx 0, ALR H2O2 inh 99*, eIF4H inh 2 and SUMO HTRF inh -12.
Screening COc1ccc(-c2nc(CS(=O)(=O)CC(=O)NCc3ccccc3OC)c(C)o2)cc1 returned PABP polyA inh 2, PABP1 MLLE inh 3, Efflux pump mplx -1, ALR H2O2 inh 99*, eIF4H inh 3 and SUMO HTRF inh 13.
CCOc1ccc(/C=C2/Sc3ccc(C(=O)N4CCOCC4)cc3N(C)C2=O)cc1OC was read as PABP polyA inh 7, PABP1 MLLE inh 22, Efflux pump mplx 0, ALR H2O2 inh -7, eIF4H inh 8 and SUMO HTRF inh 8.
For CC1CCN(CC(=O)Nc2ccc(N3CCCCCC3)cc2)CC1 the results were PABP polyA inh 6, PABP1 MLLE inh -7, Efflux pump mplx 0, ALR H2O2 inh 98*, eIF4H inh -6 and SUMO HTRF inh 8.
Screening COc1cccc(/C=C2/C(=O)NN(c3ccccc3)C2=O)c1 returned PABP polyA inh 2, PABP1 MLLE inh 17, Efflux pump mplx 0, ALR H2O2 inh inconclusive, eIF4H inh -6 and SUMO HTRF inh -2.
CCc1ccc(CN(C)CCc2ccccn2)cc1 was read as PABP polyA inh 10, PABP1 MLLE inh 1, Efflux pump mplx 0, ALR H2O2 inh 2, eIF4H inh 3 and SUMO HTRF inh 5.
`CCCn1nc([N+](=O)[O-])c(C(C#N)c2nc3ccccc3s2)c(Cl)c1=O` (stereo not given) gave PABP polyA inh 20, PABP1 MLLE inh 5, Efflux pump mplx 0, ALR H2O2 inh 97*, eIF4H inh -13 and SUMO HTRF inh 21.
Screening c1ccc(NCCCNc2ccccc2)cc1 returned PABP polyA inh 4, PABP1 MLLE inh -6, Efflux pump mplx 0, ALR H2O2 inh 98*, eIF4H inh -2 and SUMO HTRF inh 10.
O=[N+]([O-])c1cccc(S(=O)(=O)NCCCn2ccnc2)c1 was read as PABP polyA inh -10, PABP1 MLLE inh -3, Efflux pump mplx 0, ALR H2O2 inh -13, eIF4H inh -18 and SUMO HTRF inh -6.
`COc1cc(/C=C/C(=O)OCC(=O)N2c3ccccc3NC(=O)C2(C)C)cc(OC)c1OC` gave PABP1 MLLE inh -11 and Efflux pump mplx 0.
`Cc1cc(OCC(=O)OCC(=O)NCC2CCCO2)ccc1Cl` (stereo not given) gave PABP1 MLLE inh -7 and Efflux pump mplx 0.
For COc1ccc2nc(-n3c(O)c(C4=c5ccccc5=NC4=O)[nH]c3=S)sc2c1 the results were PABP polyA inh 1.0*, PABP1 MLLE inh 14, Efflux pump mplx 0, ALR H2O2 inh 2, eIF4H inh 62* and SUMO HTRF inh -11.
For CC(=O)Nc1cccc(C(=O)N2CCN(S(=O)(=O)c3ccc(C4CCCCC4)cc3)CC2)c1 the results were PABP1 MLLE inh -4.
CN1C(=O)/C(=C2/C=Cc3ccccc3N2CCCS(=O)(=O)O)SC1=S was read as PABP polyA inh 17, PABP1 MLLE inh 23, Efflux pump mplx 0, ALR H2O2 inh 84*, eIF4H inh -6 and SUMO HTRF inh 0.
For Cc1ccc(N2CCN(CC(O)COc3ccccc3)CC2)cc1 (stereo not given) the results were PABP polyA inh 6, PABP1 MLLE inh 6, Efflux pump mplx 0, ALR H2O2 inh 95*, eIF4H inh -2 and SUMO HTRF inh -1.
For C/C(=N\NC(=O)Cc1cccn1C)c1ccco1 the results were PABP polyA inh 3, PABP1 MLLE inh -1, Efflux pump mplx 0, eIF4H inh 13 and SUMO HTRF inh 16.
Screening COc1cccc(N2C(=O)CC(Nc3ccc(N4CCOCC4)cc3)C2=O)c1 (stereo not given) returned PABP polyA inh 4, PABP1 MLLE inh 36, Efflux pump mplx 0, ALR H2O2 inh 99*, eIF4H inh 0 and SUMO HTRF inh -9.
For COc1ccc(NC(=O)c2ccc(Cl)nc2)cc1S(=O)(=O)N1CCOCC1 the results were PABP1 MLLE inh 5, Efflux pump mplx 0 and ALR H2O2 inh -1.
Screening COc1ccc(CN(C)C(=O)c2cccc(NC(=O)CC3SC(N4CCCCC4)=NC3=O)c2)c(OC)c1 (stereo not given) returned PABP1 MLLE inh 9.
For O=C(NCSc1ccnc(SCNC(=O)c2ccccc2)n1)c1ccccc1 the results were PABP polyA inh -1, PABP1 MLLE inh 34, Efflux pump mplx 0, ALR H2O2 inh 20, eIF4H inh 0 and SUMO HTRF inh 5.
CCOc1ccccc1CNC(=O)C1CCCN(c2nnc(C)c3c(C)n(-c4ccccc4)nc23)C1 (stereo not given) was read as PABP polyA inh -11, PABP1 MLLE inh -32, Efflux pump mplx 0, ALR H2O2 inh 1, eIF4H inh -10 and SUMO HTRF inh 25.
For O=C(NCCc1ccccc1)c1cccc(NC(=O)C2CCCC2)c1 the results were PABP1 MLLE inh -19.
Screening Cc1cccc(/C=N/n2c(-c3ccco3)n[nH]c2=S)c1 returned PABP polyA inh 14, PABP1 MLLE inh -52, Efflux pump mplx 0, ALR H2O2 inh 97*, eIF4H inh 5 and SUMO HTRF inh 12.
Screening Clc1ccc(OCCCCCN2CCOCC2)cc1 returned PABP polyA inh -5, PABP1 MLLE inh 4, Efflux pump mplx 0, ALR H2O2 inh -1, eIF4H inh 1 and SUMO HTRF inh 0.
Screening O=C(N/N=C/c1ccccc1)c1ccc(CN2C(=O)c3cccc4cccc2c34)cc1 returned PABP polyA inh -8, PABP1 MLLE inh -52, Efflux pump mplx 0, ALR H2O2 inh 5, eIF4H inh -8 and SUMO HTRF inh 50*.
COc1ccc(C(=O)Nc2ccc(C)cc2C(=O)c2ccccc2)c(OC)c1 was read as PABP polyA inh 0, PABP1 MLLE inh -5, Efflux pump mplx 0, ALR H2O2 inh 97*, eIF4H inh -12 and SUMO HTRF inh -4.
For Cc1ccc(-c2nc(CS(=O)CC(=O)NCCN(CC(C)C)CC(C)C)c(C)o2)cc1 (stereo not given) the results were PABP polyA inh 23, PABP1 MLLE inh 14, Efflux pump mplx 0, ALR H2O2 inh 99*, eIF4H inh -10 and SUMO HTRF inh 26.
For Cc1cc(C)c(NC(=O)COC(=O)c2cccc3c2C(=O)c2ccccc2C3=O)c(C)c1 the results were PABP polyA inh -4, PABP1 MLLE inh 8, Efflux pump mplx 1, eIF4H inh 1 and SUMO HTRF inh -2.
`O=C(COC(=O)c1cc(Cl)ccc1O)NNC(=O)c1ccccc1F` gave PABP1 MLLE inh -3, Efflux pump mplx 0 and ALR H2O2 inh 4.
For CC12CCC(C(=O)CC1=O)C2(C)C (stereo not given) the results were PABP1 MLLE inh 5.
For Cc1ccc(C(=O)NNc2c3ccccc3nc3ccccc23)cc1 the results were PABP polyA inh 0, PABP1 MLLE inh -43, Efflux pump mplx 0, ALR H2O2 inh 22, eIF4H inh 0 and SUMO HTRF inh -10.
`C[C@H](CO)N1C[C@H](C)[C@@H](CN(C)S(=O)(=O)c2ccccc2)Oc2c(NC(=O)NC3CCCCC3)cccc2C1=O` gave PABP1 MLLE inh -1, Efflux pump mplx 0 and ALR H2O2 inh -2.
